Reference: PubChem BioAssay AID1159580 (chemical genetic matrix, 2015)
Several values for one entry are separate records, joined by “and”; a condition that tells them apart may be missing. Equal entries are not always repeated. About 2,000 (36%) of roughly 5,500 compounds were called active. About 18% were inconclusive and are not listed. No stated cut-off is given here; in the data, active means normalized growth mostly below about 0.91 (no sharp cut-off); inconclusive means no clear call, values can overlap the other calls; inactive means mostly above about 0.92. The list shows a part of the results.

Assay: chemical genetic growth profiling, strain panel (AID 1159580);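 further: tested at 20 µM; growth read once vehicle control cultures reached saturation at 30 °C; 1 = growth at the plate median or of vehicle wells; lower values mean less growth of the strain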
Settings: S. cerevisiae deletion strains, growth OD

Measured: normalized growth

COc1ccc(Cl)cc1C(=O)NCCc1ccc(S(=O)(=O)NC(=O)NC2CCCCC2)cc1
inactive: locus YAL013W, strain DEP1, hits give low values 0.982 | locus YAL021C, strain ccr4, hits give low values 1.01 | locus YAL026C, strain drs2, hits give low values 1 | locus YAL030W, strain snc1, hits give low values 1 | locus YAL040C, strain CLN3, hits give low values 0.984 | locus YBL061C, strain skt5, hits give low values 1 | locus YBR009C, strain hhf1, hits give low values 0.993 | locus YBR021W, strain FUR4, hits give low values 1.03 | locus YBR023C, strain chs3, hits give low values 1 | locus YBR171W, strain sec66, hits give low values 1.01 | locus YBR229C, strain ROT2, hits give low values 0.956 | locus YBR231C, strain swc5, hits give low values 0.997 | locus YBR279W, strain paf1, hits give low values 1.01 | locus YCL011C, strain gbp2, hits give low values 1.01 | locus YCL016C, strain dcc1, hits give low values 0.992 | locus YCL029C, strain bik1, hits give low values 0.99 | locus YCL061C, strain MRC1 (second series), hits give low values 1 | locus YCL061C, strain MRC1, hits give low values 1 | locus YCL069W, strain vba3, hits give low values 1 | locus YCR088W, strain abp1, hits give low values 1.01 | locus YDL005C, strain med2, hits give low values 1.01 | locus YDL035C, strain GPR1, hits give low values 0.973 | locus YDL040C, strain nat1, hits give low values 1 | locus YDL074C, strain BRE1, hits give low values 0.909 | locus YDL101C, strain DUN1, hits give low values 0.978 | locus YDL134C, strain PPH21, hits give low values 0.976 | locus YDL185W, strain tfp1, hits give low values 0.959 | locus YDL192W, strain arf1, hits give low values 0.997 | locus YDR001C, strain nth1, hits give low values 1 | locus YDR069C, strain doa4, hits give low values 1.01 | locus YDR101C, strain arx1, hits give low values 1.01 | locus YDR137W, strain rgp1, hits give low values 0.973 | locus YDR150W, strain NUM1, hits give low values 0.971 | locus YDR159W, strain sac3, hits give low values 1.01 | locus YDR162C, strain NBP2, hits give low values 0.903 | locus YDR195W, strain ref2 0.927 | locus YDR297W, strain sur2, hits give low values 1 | locus YDR318W, strain mcm21, hits give low values 1.02 | locus YDR334W, strain swr1, hits give low values 0.993 | locus YDR335W, strain msn5, hits give low values 1.01 | locus YDR363W, strain ESC2, hits give low values 0.968 | locus YDR388W, hits give low values 0.995 | locus YDR392W, strain spt3, hits give low values 0.918 | locus YDR502C, strain sam2, hits give low values 0.989 | locus YEL003W, strain gim4, hits give low values 0.997 | locus YEL037C, strain rad23, hits give low values 1 | locus YEL061C, strain CIN8 (second series), hits give low values 0.996 | locus YEL061C, strain CIN8, hits give low values 0.984 | locus YER002W, strain NOP16, hits give low values 1.02 | locus YER015W, strain faa2, hits give low values 1 | locus YER016W, strain bim1, hits give low values 1 | locus YER110C, hits give low values 0.999 | locus YER111C, strain swi4, hits give low values 1 | locus YER155C, strain BEM2 (second series), hits give low values 0.996 | locus YER155C, strain BEM2, hits give low values 0.994 | locus YER167W, strain BCK2, hits give low values 1.01 | locus YFR010W, strain ubp6, hits give low values 1.01 | locus YGL078C, strain dbp3, hits give low values 0.979 | locus YGL086W, strain mad1, hits give low values 1.02 | locus YGL167C, strain pmr1, hits give low values 1 | locus YGL173C, strain kem1, hits give low values 1 | locus YGL227W, strain vid30, hits give low values 0.998 | locus YGL240W, strain doc1, hits give low values 0.994 | locus YGL248W, strain PDE1, hits give low values 0.973 | locus YGL253W, strain hxk2, hits give low values 1 | locus YGR078C, strain PAC10, hits give low values 0.958 | locus YGR135W, strain pre9, hits give low values 0.979 | locus YGR229C, strain SMI1, hits give low values 0.954 and 0.937 | locus YGR252W, strain gcn5, hits give low values 1.12 | locus YHR013C, strain ard1, hits give low values 0.969 | locus YHR027C, strain rpn1, hits give low values 1.01 | locus YHR030C, strain SLT2, hits give low values 1 and 0.996 | locus YHR079C, strain IRE1 (second series), hits give low values 1.01 | locus YHR079C, strain IRE1, hits give low values 0.993 | locus YHR094C, strain hxt1, hits give low values 0.996 | locus YHR129C, strain ARP1, hits give low values 0.993 | locus YHR142W, strain chs7, hits give low values 1.01 | locus YHR200W, strain rpn10, hits give low values 1.01 | locus YIL066C, strain RNR3, hits give low values 0.962 | locus YIL073C, strain SPO22, hits give low values 1.06 | locus YIL125W, strain kgd1, hits give low values 0.998 | locus YIR030C, strain dcg1, hits give low values 1.01 | locus YJL092W, strain hpr5, hits give low values 1 | locus YJL095W, strain BCK1 (second series), hits give low values 0.997 | locus YJL095W, strain BCK1, hits give low values 0.963 and 0.978 | locus YJL115W, strain asf1, hits give low values 1 | locus YJL129C, strain trk1, hits give low values 0.994 | locus YJL134W, strain LCB3, hits give low values 0.993 | locus YJL154C, strain vps35, hits give low values 0.996 | locus YJL164C, strain tpk1, hits give low values 0.995 | locus YJL166W, strain qcr8, hits give low values 1.01 | locus YJL168C, strain set2, hits give low values 0.998 | locus YJL187C, strain SWE1 (second series), hits give low values 0.943 | locus YJL187C, strain SWE1, hits give low values 1.01 | locus YJR043C, strain POL32, hits give low values 1.03 | locus YJR066W, strain TOR1, hits give low values 0.934
